Hit rate of the full screen: of about 63,000 compounds, about 1,100 (1.7%) were called active.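 The calls were made as follows: active = compounds whose percent cytotoxicity in the single-dose primary screen, scaled between solvent and toxic-drug controls, exceeds 50; inactive = the rest.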 The list comes from a sample in which actives are over-represented; it also holds similar structures and randomly drawn compounds. Entries with a potency or affinity are not part of this list.

A short description of this assay: cytotoxicity in KRAS-transformed pancreatic duct cells, primary screen, cell-based, fluorescence, HTS (AID 431).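 Also: 0% = DMSO solvent wells and 100% = doxorubicin-treated wells.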 The settings on record: HPDE-C7K KRASV12 cells, Alamar Blue viability, 48 h; at 10 µM; active compounds read high. In general terms: The colour change of resazurin is a common sign of viable cells or microbes.
For the compound `COCCNC(=O)c1ccccc1-c1ccccc1C(=O)O`, the cytotoxicity is 7.4% (inactive). As to `Cc1ccc(C2CC(=O)c3cnc(N4CCN(c5ccccc5)CC4)nc3C2)cc1` (stereo not drawn), the cytotoxicity was 17.2% (inactive). Under `O=C(COc1ccccc1Br)NCc1ccco1` stands -11.3% (inactive); under `O=C(Nc1ccc(Br)cc1F)c1ccncc1`, -12.6% (inactive); under `COc1ccc(C2C3=C(Nc4ncnn42)c2ccccc2CC3)cc1OC` (stereo not drawn), 50.3% (active). Under `COc1cccc(-c2nn(-c3ccccc3)cc2CO)c1` stands 7.7% (inactive); under `O=C(Nc1ccc(C(F)(F)F)cc1)C1CCCN1S(=O)(=O)c1cccc2cccnc12` (stereo not drawn), 16.9% (inactive). With `CC(=O)C1=C(C)NC(SCC(=O)c2ccc(Cl)c(Cl)c2)=C(C#N)C1c1ccco1` (stereo not drawn) the figure was 77.4% (active); with `CCCc1ccc(OCC(=O)O)cc1`, 2.3% (inactive).

Take `O=c1[nH]nc2c3ccccc3cnn12`: the cytotoxicity is -22% (inactive).

Turning to `CCOC(=O)C(NC(=O)c1ccccc1)=C1C=C(C)OC(C)=C1`, the cytotoxicity is -13.9% (inactive). Under `Nc1c(S(=O)(=O)c2cccs2)c2nc3ccccc3nc2n1Cc1cccs1` stands -15.3% (inactive).

Consider `CCCCCCSC1=C(C#N)C(c2ccc(C)o2)CC(=O)N1` (stereo not drawn), for which the cytotoxicity was -6.9% (inactive). Turning to `COc1ccc(CCNC(=O)CCn2c(=O)oc3ccccc32)cc1`, the cytotoxicity was -9.7% (inactive). For the compound `CCOCC(=O)Nc1nc2ccc(OCC)cc2s1`, the cytotoxicity was 4.3% (inactive). With `COc1ccc(NC(=O)C(c2ccccc2)N(C)C(=O)c2cnccn2)cc1` (stereo not drawn) the figure was -2.6% (inactive); with `CCCc1cc(=O)[nH]c(SCC(=O)c2cc(C)n(CCOC)c2C)n1`, 1.9% (inactive). As for `CCCC(=O)c1ccc(N2CCN(C(=O)c3ccc(Br)cc3)CC2)c(F)c1`, the cytotoxicity is -6.7% (inactive). As for `COc1ccc(C2=CC(c3c(C)nn(-c4ccccc4)c3Cl)n3nnnc3N2)cc1OC` (stereo not drawn), the cytotoxicity was 84.4% (active). With `COc1cc(C2CC(=O)c3cnc(NC(=O)COc4ccccc4)nc3C2)cc(OC)c1OC` (stereo not drawn) the figure was -19.4% (inactive). Regarding `CCOC(=O)c1cc(-c2ccco2)nc2c1c(C)nn2-c1ccccc1`, the cytotoxicity is -7.1% (inactive). With `COc1ccccc1NC(=O)Cc1noc(CSc2cc(C)c3ccccc3n2)n1` the figure was -4.4% (inactive); with `O=C(Cn1c(=O)sc2ccccc21)NCCOc1ccccc1F`, -11.5% (inactive); with `CCCCn1c(NC(C)=O)c(C#N)c2nc3ccccc3nc21`, -0.1% (inactive).

Turning to `O=C(Nc1nc2c(s1)CCc1ccccc1-2)c1cccs1`, the cytotoxicity is -14.1% (inactive). With `CCSC1=N/C(=C\c2ccc3c(c2)OCO3)C(=O)S1` the figure was 40.9% (inactive); with `O=C(O)COc1ccc(C(=O)Cc2ccc3c(c2)OCCCO3)c(O)c1`, -4.8% (inactive); with `Cc1ccc(NS(=O)(=O)c2cc(C(=O)N3CCOCC3)ccc2C)cc1C`, -4.4% (inactive).

`N#Cc1c2c(c(=S)n(-c3ccccc3)c1N)CCCC2`: the cytotoxicity is 0.5% (inactive). With `Cc1cccc(CN2CCN(c3ccccn3)CC2)c1`, the cytotoxicity is -9.1% (inactive). In the case of `CCOc1cccc(C(=O)Nc2cccc(-c3nnc(-c4ccccc4)o3)c2)c1`, the cytotoxicity is -9.8% (inactive). `COC(=O)c1ccc(Cl)c(NS(=O)(=O)c2ccc3c(c2)OCCO3)c1`: the cytotoxicity is 63.6% (active). For `Cc1ccccc1-c1noc(-c2ccc(O)cc2)n1`, the cytotoxicity was 29.6% (inactive). With `CSc1ccc(S(=O)(=O)Nc2ccc3c(c2)OCCO3)cc1` the figure was 9.5% (inactive); with `O=C(NCc1ccco1)c1cccc2ccccc12`, -9% (inactive). As to `Cn1c(NCC(O)c2ccccc2)nc2c1c(=O)n(Cc1ccc(Cl)cc1)c(=O)n2C` (stereo not drawn), the cytotoxicity is 50.4% (active).

Turning to `O=C(CCN1CCc2ccccc21)c1ccc2c(c1)OCCO2`, the cytotoxicity was 4.4% (inactive). Under `CCOc1ccc2[nH]c(=O)c(CN(Cc3ccco3)C(=O)c3ccc(Br)cc3)cc2c1` stands 21.8% (inactive); under `CC1=C(C(=O)Nc2ccccc2)C(c2ccco2)C(C#N)=C(SCC(=O)Nc2cccc(C)c2C)N1` (stereo not drawn), 79.6% (active); under `C=CCn1sc(N)c(C(=O)OCC)c1=S`, 9% (inactive).

For the compound `Cc1ccc(-c2nnc3n2N=C(c2ccccc2)CS3)cc1`, the cytotoxicity was -2.4% (inactive). Under `COc1ccc(CCCc2nnc(SCC(=O)Nc3nccs3)n2C)cc1C` stands -0.1% (inactive). On to `CN(C)CCOc1nc(-c2ccccc2)nc2c1oc1ccccc12`, for which the cytotoxicity was 56.8% (active).

As to `O=C(Nc1nc2c(s1)C(=O)CCC2)c1ccccc1`, the cytotoxicity was -6.7% (inactive). As for `Cc1n[nH]c(=O)nc1NCc1ccccc1`, the cytotoxicity was -17% (inactive).

In the case of `CC(C)Cn1c(Br)nc2c1c(=O)n(CCC#N)c(=O)n2C`, the cytotoxicity was -5.5% (inactive). With `CCOc1ccc2nc(-c3ccccc3)[nH]c2c1` the figure was 57.3% (active). Under `COc1cccc(C(=O)/C=C/Nc2cc(C)ccc2O)c1` stands 69.1% (active); under `O=C(NCCN1C(=O)C2C3C=CC(C3)C2C1=O)Nc1ccc(Br)cc1` (stereo not drawn), 8.1% (inactive). Under `CCOC(=O)C1CCN(C(=O)C2CC(=O)N(c3ccc(C)cc3)C2)CC1` (stereo not drawn) stands -13.4% (inactive).

For the compound `O=C(CSc1nc(-c2ccc(F)cc2)cs1)NC(=O)NCc1ccco1`, the cytotoxicity is 1% (inactive). Under `CCOC(=O)C1CCN(Cc2ccccc2C(F)(F)F)CC1` stands -13.3% (inactive); under `O=C(O)c1[nH]c2ccc(Cl)cc2c1CC(=O)N1CCN(C(=O)c2ccco2)CC1`, 3.2% (inactive). As for `O=C(CN1CCN(S(=O)(=O)c2ccc(F)cc2)CC1)Nc1ccc2c(c1)OCO2`, the cytotoxicity was 0.6% (inactive). Under `Cc1ccc(NC(=O)CC2Nc3ccccc3NC2=O)cc1Cl` (stereo not drawn) stands 51.6% (active); under `CCOC(=O)c1ccc(-n2c(N)c(C(=O)NCc3ccco3)sc2=S)cc1`, 10.8% (inactive). Turning to `CC(c1ccccc1)n1cc(C(=O)NCc2ccccn2)nn1` (stereo not drawn), the cytotoxicity is -7.5% (inactive). In the case of `CC(=O)C1=C(C)NC(SCC(=O)c2cc(Cl)ccc2Cl)=C(C#N)C1c1ccco1` (stereo not drawn), the cytotoxicity is 60.7% (active). Consider `COC(=O)c1sccc1NC(=O)CN1CCN(c2ccc(F)cc2)CC1`, for which the cytotoxicity was 10.5% (inactive).

With `CN(C)CCCN1c2ccccc2Sc2ccccc21`, the cytotoxicity is 56.1% (active). Under `CCOC(=O)c1[nH]c(C)c(C(=O)NCC2CCCO2)c1C` (stereo not drawn) stands 5.6% (inactive). Under `CCc1nnc(NC(=O)c2ccc(S(=O)(=O)N(CC(C)C)CC(C)C)cc2)o1` stands 47.6% (inactive); under `CCCCn1c(SCC(=O)Nc2nc(C)cs2)nnc1-c1cccnc1`, 2.9% (inactive); under `CN1CCN(CCCN2c3ccccc3Sc3ccc(Cl)cc32)CC1`, 82.7% (active). Under `c1ccc(-c2noc(CN3CCN(C(c4ccccc4)c4ccccc4)CC3)n2)cc1` stands -6.9% (inactive). With `Cc1cnc(C(=O)Nc2ccccc2C(=O)N2CCOCC2)cn1`, the cytotoxicity was 1.7% (inactive). With `CCOc1ccccc1N(CC(=O)NCc1ccc(OC)cc1)S(C)(=O)=O` the figure was -11.2% (inactive); with `O=S(=O)(c1ccc(Nc2ccc3c(c2)OCO3)nc1)N1CCOCC1`, -0.1% (inactive); with `CCOc1cc2c(C)cc(=O)oc2cc1Cl`, 0.2% (inactive). For the compound `CCOC(=O)CCCSc1nc2sc(C)c(C)c2c(=O)[nH]1`, the cytotoxicity is 9.4% (inactive). With `CCOC(=O)C1=C(C)OC(N)=C(C#N)C1c1ccsc1` (stereo not drawn) the figure was 9.1% (inactive); with `CC1(C)CC(=O)C(C=Nc2cccnc2)=C(O)C1`, 7.1% (inactive); with `Cc1cccc2nc(Cn3c(=O)n(CCC(=O)NCc4ccco4)c(=O)c4sccc43)cc(=O)n12`, 2.4% (inactive). With `CCCn1c(NCc2ccco2)nc2ccccc21`, the cytotoxicity was -3.7% (inactive).

Take `CCN(CC)CCOc1nc(C)nc2c1oc1ccccc12`: the cytotoxicity was -1.3% (inactive). With `O=C(Oc1c(Cl)cc(Cl)c2cccnc12)N1CCCCC1` the figure was 10.8% (inactive); with `O=C(COc1ncnc2ccc(Br)cc12)Nc1ccc(N2CCOCC2)cc1`, -7.7% (inactive).

`c1ccc(Nc2nc(N3CCOCC3)nc(N3CCOCC3)n2)cc1`: the cytotoxicity was 5% (inactive). `CC(=NC1CCCC1)c1c(C)[nH]n(-c2nc3ccccc3s2)c1=O`: the cytotoxicity was -31.1% (inactive). With `Cc1ccc2cc(CN(CCCO)S(=O)(=O)c3cccc4nsnc34)c(=O)[nH]c2c1C`, the cytotoxicity was -8.7% (inactive). Under `O=C(NC1=NCCS1)c1ccc2c(c1)C(=O)N(Cc1ccco1)C2=O` stands -7.1% (inactive); under `c1ccc2c(c1)oc1c(NCCN3CCOCC3)ncnc12`, -2.7% (inactive); under `CCCCCC(=O)N(CN1C(=O)CCC1=O)c1ccccc1`, -8.7% (inactive). With `OC1CCN(Cc2cccc(Oc3ccccc3)c2)CC1` the figure was 20.9% (inactive); with `O=C1CC(c2ccccc2)n2nc(N3C(=O)CCC3=O)nc2N1` (stereo not drawn), 2.8% (inactive); with `C=CCNc1nnc(SC2CC(=O)N(c3ccc(OC)cc3)C2=O)s1` (stereo not drawn), 77.3% (active). Consider `COc1cccc(C2=CC(c3cccc(OC)c3OC)n3nnnc3N2)c1` (stereo not drawn), for which the cytotoxicity is 58.1% (active). Under `CCCOc1ccccc1C1CC(=O)NC2=C1C(=O)CCC2` (stereo not drawn) stands 36.3% (inactive); under `O=C(c1ccccc1C(=O)N1CCN(c2ccccc2F)CC1)N1CCN(c2ccccc2F)CC1`, 4% (inactive); under `Cc1occc1C(=O)Nc1cc(C(F)(F)F)ccc1Cl`, -12.7% (inactive). In the case of `CCOC(=O)C1=C(C)NC2=C(C(=O)CCC2)C1c1cc(OC)ccc1OC` (stereo not drawn), the cytotoxicity was 1.4% (inactive).

`COc1ccc2c(c1)N1CCN=C1N2C`: the cytotoxicity was -12% (inactive).

Turning to `Cc1ccc2nc(NC3=NCN(Cc4ccc5c(c4)OCO5)CN3)nc(C)c2c1`, the cytotoxicity was 12.9% (inactive). Under `CCNc1nc(SCC(=O)OC)nc(N2CCOCC2)n1` stands -13.2% (inactive); under `COc1ccc(/C=N/n2cnnc2SCc2ccccc2)cc1`, 5.9% (inactive); under `O=C(O)C1C2C=CC3(CN(Cc4ccco4)C(=O)C13)O2` (stereo not drawn), 1.9% (inactive). In the case of `O=C(NC1CCCCC1)n1c(=O)oc2ccccc21`, the cytotoxicity is -35.5% (inactive). `Cc1cc(-c2nn3c(-c4ccccc4)nnc3s2)c2ccccc2n1`: the cytotoxicity is -2.8% (inactive).

Values taken from PubChem BioAssay AID431 (Sanford-Burnham Center for Chemical Genomics, 2006).
